Sampled rows, rich in hits. Any-hit rate of the full collection: about 3.3%.
Jurkat NFkB inh: inhibitors of the PMA/ionomycin-induced NF-kB reporter in Jurkat cells; PMA/ionomycin-induced NF-kB luciferase reporter, luminescence; inhibition, % at 4 µM; actives 0.53% (n = 330,000); AID 435003; in the data active = inhibition above about 50%
esBAF inh: inhibitors of esBAF chromatin remodeling in mouse ES cells; AID 602393; actives 2% (n = 350,000); Bmi1-luciferase knock-in reporter, 24 h; 100% = twice the neutral-well signal; reporter increase, % at 12.5 µM; in the data active = activation above about 40%; inconclusive = no clear call, values can overlap the other calls;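 note: 0% = median of the plate's neutral control wells and 100% = double that signal; a rise in the Bmi1 reporter signal indicates esBAF inhibition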
697 NFkB inh: lowers PMA/ionomycin-induced NF-kB signal in 697 B cells; 697 B-cell NF-kB luciferase reporter, 16 h; inhibition, % at 4 µM; actives 0.33% (n = 330,000); AID 435022; in the data active = inhibition above about 35%
SMARCA2 act: SMARCA2 function activation, primary screen. MG213 cells, MMTV-luciferase reporter, dexamethasone, overnight. actives 1% (n = 370,000). activation, % at 9.1 µM; in the data active = activation above about 7.8%;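 note: 0% = vehicle wells and 100% = reference activator wells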
Gli-Sufu block: blocks Gli-Sufu signaling in a luciferase reporter | Sufu-KO-LIGHT fibroblasts, Gli luciferase reporter luminescence | inhibition, % at 5 µM | actives 0.74% (n = 340,000) | AID 588413;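 active = inhibition above about 55%, limit read from the data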;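 note: 0% = DMSO-treated cells and 100% = wells with medium but no cells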
Numbers without * were called inactive.

`O=C1c2ccccc2C(=O)N1CCOc1cccc(Br)c1` gave Jurkat NFkB inh -5.4, esBAF inh 41.4*, 697 NFkB inh -43.0, SMARCA2 act 6.0 and Gli-Sufu block -53.0.
`CCn1cc(CN2CCC(n3nccc3NC(=O)CCOc3ccccc3)CC2)cn1` gave Jurkat NFkB inh -4.4, esBAF inh -0.2, 697 NFkB inh -25.6, SMARCA2 act -1.4 and Gli-Sufu block 13.1.
Cc1ccc(S(=O)(=O)Nc2ccc3c(c2)CC(=O)N([C@@H](C)CO)C[C@H](C)[C@H](CN(C)S(=O)(=O)c2cn(C)cn2)O3)cc1 was read as esBAF inh 5.0.
For N#Cc1ccc(OCC(=O)N2CCc3ccccc32)cc1 the results were Jurkat NFkB inh -1.1, esBAF inh 44.5*, 697 NFkB inh -11.1, SMARCA2 act 5.0 and Gli-Sufu block -20.3.
`CCCc1nc2ccc(C)cn2c1Cc1ccc(C)cc1` gave esBAF inh 26.1 and SMARCA2 act -0.2.
CO[C@@H]1CN(C)C(=O)c2ccc(NC(=O)Nc3ccc4c(c3)OCO4)cc2OC[C@H](C)NC[C@H]1C was read as esBAF inh 92.8*.
COc1ccc(NC(=O)N(C)C[C@@H]2Oc3ccc(N(C)C)cc3CC(=O)N([C@@H](C)CO)C[C@H]2C)cc1 was read as esBAF inh -1.1.
Screening C[C@@H]1CN([C@H](C)CO)C(=O)c2cc(C#CC3(O)CCCC3)cnc2O[C@@H]1CN(C)Cc1ccccc1 returned esBAF inh -4.4.
For Cn1ccnc1SCC(=O)Nc1ccc(SC(F)F)cc1 the results were Jurkat NFkB inh -3.7, esBAF inh 82.1*, 697 NFkB inh -36.3, SMARCA2 act 1.7 and Gli-Sufu block -20.0.
For Cn1c(O)c(N=NC(=S)Nc2ccccc2F)c2cc(S(=O)(=O)N3CCOCC3)ccc21 the results were esBAF inh -68.5, SMARCA2 act -2.7 and Gli-Sufu block 37.8.
`CC(=NNC(=S)N1CCN(c2ccccn2)CC1)c1nccs1` gave Gli-Sufu block 88.6*.
For Cn1c2c(c(=O)[nH]c1=O)C(c1cccc(O)c1)C1=C(N2)c2ccccc2C1=O (stereo not given) the results were esBAF inh -3.5, SMARCA2 act -0.8 and Gli-Sufu block 55.6*.
Cc1cccc(NC(=O)N2CCCCCC2)c1 was read as Jurkat NFkB inh -22.5, esBAF inh 43.3*, 697 NFkB inh -7.0, SMARCA2 act 2.4 and Gli-Sufu block -21.9.
`CCOC(=O)c1cnc(-n2nc(C)cc2C)nc1N(C)C` gave Jurkat NFkB inh -46.5, esBAF inh 44.1*, 697 NFkB inh -65.8, SMARCA2 act 1.5 and Gli-Sufu block -53.4.
For COc1ccc(CNC(=O)c2ccc(CNc3c(NC4CCCCC4)c(=O)c3=O)cc2)cc1 the results were Jurkat NFkB inh -9.4, esBAF inh 1.4, 697 NFkB inh -0.8, SMARCA2 act -1.1 and Gli-Sufu block -0.1.
CCOC(=O)c1ccc(N2C(=O)c3n[nH]c(C)c3C2c2ccco2)cc1 (stereo not given) was read as Jurkat NFkB inh -5.3, esBAF inh 1.9, 697 NFkB inh 11.2, SMARCA2 act 0.6 and Gli-Sufu block 4.5.
Screening O=C(C[C@H]1C[C@H]2c3cc(NC(=O)C4CCC4)ccc3O[C@H]2[C@H](CO)O1)NCc1ccccc1 returned esBAF inh -10.2.
For CN(C)c1ccc(-c2nnn(Cc3ccccc3Br)n2)cc1 the results were Jurkat NFkB inh -22.8, esBAF inh 93.7*, 697 NFkB inh -28.5, SMARCA2 act 1.0 and Gli-Sufu block -39.0.
Screening O=c1c(-c2ccccc2)nc2ccccc2n1C(c1ccccn1)c1nc2ccccc2[nH]1 (stereo not given) returned SMARCA2 act 1.4.
Screening CC#CC(=O)N1CCCC(Cc2cccc(OC)c2)(C(=O)OCC)C1 (stereo not given) returned Jurkat NFkB inh -33.9, esBAF inh 58.8*, 697 NFkB inh -57.4, SMARCA2 act 4.0 and Gli-Sufu block 1.3.
For C[C@@H]1CN([C@H](C)CO)C(=O)Cc2cc(NC(=O)Cc3ccccc3)ccc2O[C@@H]1CN(C)Cc1ccncc1 the results were esBAF inh 3.6.
`CN1C(=O)c2cc(NC(=O)c3ccc(F)c(F)c3)ccc2OC[C@H]2O[C@H](CC(=O)O)CC[C@@H]21` gave esBAF inh 2.7.
For CCn1c(C(=O)NC2CCC(C)CC2)cc2sccc21 (stereo not given) the results were Jurkat NFkB inh -50.4, esBAF inh 51.7*, 697 NFkB inh -41.0, SMARCA2 act -1.9 and Gli-Sufu block -134.1.
Screening CC1CCCN(CCCNC(=O)c2ccc3c(c2)N(Cc2ccc(F)cc2)C(=O)c2ccccc2S3=O)C1 (stereo not given) returned Jurkat NFkB inh -11.1, esBAF inh -6.1, 697 NFkB inh -52.0, SMARCA2 act -0.4 and Gli-Sufu block 65.7*.
`CN(C)C(=O)c1ccc(-c2cc3onc(-c4ccccc4)c3c(=O)n2C)cc1` gave Jurkat NFkB inh 17.0, esBAF inh 54.9*, 697 NFkB inh -121.1, SMARCA2 act 1.7 and Gli-Sufu block -85.9.
`Clc1cccc(Oc2ncc(CN3CCOCC3)s2)c1` gave Jurkat NFkB inh -11.4, esBAF inh 19.2, 697 NFkB inh -1.4, SMARCA2 act 7.9* and Gli-Sufu block -16.6.
Screening C[C@@H]1CCCCO[C@@H](CN(C)C(=O)Nc2ccccc2)[C@H](C)CN([C@@H](C)CO)C(=O)c2cc(N(C)C)ccc2O1 returned esBAF inh -2.8.
`CCN1CCN(C(=O)c2cc(COc3c(C)cccc3C)on2)CC1` gave Jurkat NFkB inh -9.2, esBAF inh -4.3, 697 NFkB inh -8.3, SMARCA2 act 2.6 and Gli-Sufu block 5.0.
COC(=O)c1ccc2nc(-c3cccc(Cl)c3)c(Cc3ccsc3)n2c1 was read as esBAF inh 55.2* and SMARCA2 act 3.2.
`O=C(/C=C/Nc1ccccc1C(F)(F)F)c1ccco1` gave Jurkat NFkB inh -131.5, esBAF inh 92.9*, 697 NFkB inh -135.4, SMARCA2 act 7.8 and Gli-Sufu block -97.1.
For CCOC(=O)c1cnc2c(-c3ccc(Cl)cc3)cnn2c1C the results were Jurkat NFkB inh -113.2, 697 NFkB inh -119.0, SMARCA2 act 1.0 and Gli-Sufu block -87.1.
CCOC(=O)c1[nH]c(C)c(C(=O)N2CCN(c3ccccc3)CC2)c1C was read as Jurkat NFkB inh 9.0, esBAF inh -3.4, 697 NFkB inh 29.4, SMARCA2 act -1.4 and Gli-Sufu block 7.4.
For Nc1c(C(=O)Nc2ccc3c(c2)OCCO3)nnn1Cc1ccc(F)cc1 the results were Jurkat NFkB inh -71.5, esBAF inh 95.8*, 697 NFkB inh -89.4, SMARCA2 act 3.7 and Gli-Sufu block -57.8.
Screening CCNC(=S)N1C2CCC1CC(NC(=O)Nc1ccc(C(=O)OCC)cc1)C2 (stereo not given) returned Jurkat NFkB inh -5.6, esBAF inh -13.3, 697 NFkB inh 13.9, SMARCA2 act 1.0 and Gli-Sufu block -1.4.
Screening Cc1cccc(-n2cnc3cc(C(=O)N4CCCCC4)ccc32)c1 returned Jurkat NFkB inh -32.3, esBAF inh 43.8*, 697 NFkB inh -17.6, SMARCA2 act -1.3 and Gli-Sufu block -45.2.
Screening Nc1c(C(=O)Nc2ccc3c(c2)OCCO3)nnn1Cc1ccccc1Cl returned Jurkat NFkB inh -59.7, esBAF inh 74.2*, 697 NFkB inh -73.1, SMARCA2 act 1.5 and Gli-Sufu block -73.3.
